IL1B secr inh: qHTS for Inhibitors of Inflammasome Signaling: IL-1-beta AlphaLISA Primary Screen; THP-1 LPS/ATP IL-1B secretion, AlphaLISA, 16 h; stronger effect = lower value; activity change, % at 57.5 µM; actives 4.7% (n = 360,000); AID 743279, 2014; in the data active = activity change below about -50%; inconclusive = mostly about -30% to -49%; note: % is set by controls: 0 for no effect and ±100 for the full control effect
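THP-1 cells pretreated 1 hr with compounds (up to 57.5 uM final), then stimulated with LPS (250 ng/mL final) plus ATP (1.25 mM final); secreted IL-1B measured by AlphaLISA after 16 hr, decreased signal indicating inhibition.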
MCF10A rereplic: A quantitative high throughput screen for small molecules that induce DNA re-replication in MCF 10a normal breast cells. MCF 10A DNA re-replication, Hoechst nuclear intensity, 48 h. Potency, µM (series often up to 46.1 µM), without a hit: top-dose activity, positive = re-replication, usual class: activators. actives 2.9% (n = 350,000). AID 624296, 2012; note: potency is the fitted concentration of half-maximal effect; % of control where 0% means no effect; nearly all actives have a fitted effect of over 50% in size
VP16 counter: VP16 counterscreen qHTS for inhibitors of ROR gamma transcriptional activity | Drosophila S2 Gal4-VP16 UAS-luciferase, luminescence, 20 h | Potency, µM (doses to about 53.6 µM), for the others: top-dose activity, negative = inhibition, usual class: inhibitors | actives 3.5% (n = 310,000);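 note: Gal4-VP16 expression switched on by copper sulfate through the metallothionein promoter; potency is the fitted concentration of half-maximal effect; % is set by controls: 0 for no effect and ±100 for the full control effect; nearly all actives have a fitted effect of over 50% in size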
SW480 rerep: A quantitative high throughput screen for small molecules that induce DNA re-replication in SW480 colon adenocarcinoma cells; SW480 DNA re-replication, Hoechst DNA content imaging, 48 h; Potency, µM (highest dose often 46.1 µM), without a hit: at the top dose re-replication activation, most hits filed as activators; actives 1.8% (n = 340,000); note: potency is the fitted concentration of half-maximal effect; % of control where 0% means no effect; nearly all actives have a fitted effect of over 55% in size
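Compounds, transferred as 23 nL by pin tool, were incubated with cells for 48 hr; DNA content per nucleus was then quantified by Hoechst staining and fluorescence plate imaging.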
RORgamma inh: qHTS for inhibitors of ROR gamma transcriptional activity. actives 5.4% (n = 310,000). Potency, µM (doses to about 53.6 µM), for the others: top-dose activity change, negative = inhibition, hits mostly inhibitors. Nuclear receptor ROR-gamma (Mus musculus), P51450. AID 2551, 2010. Drosophila S2 Gal4-RORgamma UAS-luciferase reporter, 20 h; note: potency is the fitted concentration of half-maximal effect; % is set by controls: 0 for no effect and ±100 for the full control effect; nearly all actives have a fitted effect of over 60% in size
Target sequence (P51450 whole entry, looked up, the tested form may be a part): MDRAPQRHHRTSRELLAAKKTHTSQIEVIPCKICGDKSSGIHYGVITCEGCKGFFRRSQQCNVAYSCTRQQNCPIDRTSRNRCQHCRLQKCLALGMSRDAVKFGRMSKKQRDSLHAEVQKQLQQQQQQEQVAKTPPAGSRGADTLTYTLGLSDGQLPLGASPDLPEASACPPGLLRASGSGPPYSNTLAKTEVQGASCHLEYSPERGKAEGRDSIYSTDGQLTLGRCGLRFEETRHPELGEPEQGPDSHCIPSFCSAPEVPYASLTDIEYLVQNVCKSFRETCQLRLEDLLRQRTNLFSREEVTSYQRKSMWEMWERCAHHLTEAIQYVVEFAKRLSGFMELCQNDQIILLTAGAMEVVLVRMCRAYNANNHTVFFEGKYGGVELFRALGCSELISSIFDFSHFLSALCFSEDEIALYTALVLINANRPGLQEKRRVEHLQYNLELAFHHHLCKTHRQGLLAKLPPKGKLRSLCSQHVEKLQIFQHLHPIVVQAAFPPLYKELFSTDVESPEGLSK
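Luciferase reporter read in Schneider cells carrying Gal4-RORγ (mouse) and UAS-Photinus luciferase; cells given compound 1 h before 700 uM copper sulfate induction, then incubated 20 h at ambient temperature.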
The depositor's hits bear a star; i = inactive; ? = inconclusive; . = no result given; [ ] = remark or other dose. An excerpt weighted towards active compounds, which were near 11% of everything screened. Unless noted, calls come from the whole dose curve; as a rule, active = well fitted curve in the direction sought with a large enough effect; inconclusive = small, poorly fitted or top-dose-only effect, or another doubt; inactive = no such curve, though single readings can be large; an effect the other way counts as inactive or inconclusive.

SMILES	IL1B secr inh	MCF10A rereplic	VP16 counter	SW480 rerep	RORgamma inh
Cc1cc(O)c(Oc2cc(C)cc(O)c2O)c(O)c1	12	30%	?	18µM*	18µM*
Nc1c(S(=O)(=O)c2ccccc2)c2nc3ccccc3nc2n1/N=C/c1cccc(O)c1	-72*	0.92µM*	-1%	7%	-2%
Nc1[nH]c(=O)nc2snnc12	23	27%	.	-2%	.
N#Cc1cccc(-c2nc(NCc3cccs3)c3ccccc3n2)c1	.	.	2%	.	0%
Fc1ccc(/C=N/NC(=S)Nc2cccnc2)cc1	-11	11%	0.35µM*	?	4.5µM*
O=C(C1=C[C@H](c2csc3ccccc23)C[C@H](OCc2ccc(CO)cc2)O1)N1CCCCCCC1	-20	23µM*	.	1%	.
COc1c(Cl)ccc(Cl)c1C(=O)O	.	.	4%	.	4%
COc1ccc(N(CC(=O)N2CCN(c3ccc(Cl)cc3)CC2)S(=O)(=O)c2c(C)n[nH]c2C)cc1	-62*	-2%	-26%	13%	?
COc1ccc(C)cc1NC(=S)NNC(=O)c1ccccc1Cl	28	-8%	-9%	-12%	?
CCN(Cc1ccc(OC)c(COC)c1)CC1CCCN(CCc2cccc(F)c2)C1 (centres undefined)	?	3.7µM*	-3%	?	2%
Clc1ccc(NCc2nnc3n2CCCCC3)cc1	-2	4%	4%	-4%	6%
CCOC(=O)C1(Cc2ccc(OC)cc2)CCN(C(=O)c2ccc3[nH]ccc3c2)CC1	-4	12µM*	-5%	?	0%
Cc1ccc(NC(=O)CSc2nnc(COc3ccccc3F)n2N)cc1S(=O)(=O)N1CCOCC1	0	?	.	?	.
O=C(NN=C1CCCC1)c1ccc(O)cc1	-21	8%	?	-41%	11µM*
Cc1ccc(C(=O)OCC(=O)N(CCc2ccccc2)Cc2ccccc2)cc1S(=O)(=O)N1CCOCC1	16	9%	.	4%	.
O=c1c2ccccc2[nH]c(=S)n1Cc1cccs1	0	11%	3.2µM*	5%	1.6µM*
COC(=O)c1ccc(/C=C/c2ccc3cccc(OC)c3n2)cc1	-4	?	0%	?	-44%
CN(c1ccccc1)c1nc(N)c([N+](=O)[O-])c(NCc2ccccc2)n1	-56*	0%	-3%	-7%	1%
O=C1c2ccccc2NC(c2cccc(F)c2)N1Cc1ccco1 (centres undefined)	-3	?	3%[0.365 µM]	-2%	32%
COC(=O)c1sc(-c2ccccc2)cc1NC(C)=O	2	6%	5%	-5%	23%
Cc1ccc(Nc2cc(C)c(O)c(C)c2)cc1	?	-8%	?	1%	8.9µM*
COc1cc(/C=C/c2ccc3cccc(O)c3n2)cc(OC)c1OC	-102*	?	?	17%	?
S=C(Nc1ccc2nsnc2c1)NC1CCCCC1	-15	-37%	5µM*	6%	2.5µM*
COC(=O)N/N=C/c1cn(Cc2ccc(F)cc2)c2ccccc12	-24	5%	3%	1%	45%
Cc1ccccc1NC(=S)NC(=O)c1cc(-c2ccccc2)nc2ccccc12	-1	1%[9.22 µM]	4µM*	-16%	1.8µM*
CN(C(=O)COC(=O)C1CCN(S(=O)(=O)c2c(Cl)cccc2Cl)CC1)C1CCCCC1	-9	?	.	3.7µM*	.
CCc1ccc(Nc2cc(C)nc3ncnn23)cc1	-7	1%	-2%	-121%	-16%[1.91 µM]
CC(C)C[C@H](N)c1nnc(S(=O)(=O)Cc2cccc(F)c2)o1	?	?	?	17%	6.3µM*
COc1ccc([C@H]2CC(=O)C=C(C#CC(C)(C)C)C2)cc1	-21	-2%	.	-2%	.
Cc1ccc(N(CC(=O)NCCc2ccc(F)cc2)S(=O)(=O)c2ccc(Cl)c([N+](=O)[O-])c2)c(C)c1	-96*	?	?	?	-3%

Bioassay records as filed in PubChem BioAssay.
